Source: PubChem BioAssay AID1159580 (chemical genetic matrix, 2015)
Values joined by “and” are separate entries in the source; they are usually repeats but may differ in a detail not shown here. Equal values may be shown once. In all, about 5,500 compounds went through this assay and about 2,000 (36%) were called active. Inconclusive results (about 18%) are left out. Cut-off read from the data, not from the text of the source: active = normalized growth mostly below about 0.91 (no sharp cut-off); inconclusive = no clear call, values can overlap the other calls; inactive = mostly above about 0.92. This is one part of the list.

Test: chemical genetic growth profiling, strain panel (AID 1159580);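 note: tested at 20 µM; growth read once vehicle control cultures reached saturation at 30 °C; 1 = growth at the plate median or of vehicle wells; lower values mean less growth of the strain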
Conditions: S. cerevisiae deletion strains, growth OD

Measured: normalized growth

CC(C)[C@@H]1CC[C@@H](C)CC1=O
inactive: locus YAL013W, strain DEP1, hits give low values 1.01 | locus YAL021C, strain ccr4, hits give low values 0.945 | locus YAL026C, strain drs2, hits give low values 1.01 | locus YAL030W, strain snc1, hits give low values 0.998 | locus YBL061C, strain skt5, hits give low values 0.993 | locus YBR009C, strain hhf1, hits give low values 0.981 | locus YBR021W, strain FUR4, hits give low values 0.98 | locus YBR023C, strain chs3, hits give low values 0.993 | locus YBR171W, strain sec66, hits give low values 0.986 | locus YBR229C, strain ROT2, hits give low values 1.01 | locus YBR231C, strain swc5, hits give low values 0.988 | locus YBR279W, strain paf1, hits give low values 0.994 | locus YCL011C, strain gbp2, hits give low values 0.967 | locus YCL016C, strain dcc1, hits give low values 0.978 | locus YCL029C, strain bik1, hits give low values 1.01 | locus YCL061C, strain MRC1, hits give low values 0.997 | locus YCL069W, strain vba3, hits give low values 0.99 | locus YCR088W, strain abp1, hits give low values 0.997 | locus YDL005C, strain med2, hits give low values 0.998 | locus YDL035C, strain GPR1, hits give low values 1.02 | locus YDL040C, strain nat1, hits give low values 1 | locus YDL074C, strain BRE1, hits give low values 1.02 | locus YDL101C, strain DUN1, hits give low values 1.02 | locus YDL134C, strain PPH21, hits give low values 1.02 | locus YDL185W, strain tfp1, hits give low values 1.01 | locus YDL192W, strain arf1, hits give low values 1.02 | locus YDR001C, strain nth1, hits give low values 1.01 | locus YDR069C, strain doa4, hits give low values 1.01 | locus YDR101C, strain arx1, hits give low values 1.01 | locus YDR137W, strain rgp1, hits give low values 1 | locus YDR150W, strain NUM1, hits give low values 1.02 | locus YDR159W, strain sac3, hits give low values 0.996 | locus YDR162C, strain NBP2, hits give low values 1.04 | locus YDR195W, strain ref2 0.976 | locus YDR297W, strain sur2, hits give low values 0.987 | locus YDR318W, strain mcm21, hits give low values 0.998 | locus YDR334W, strain swr1, hits give low values 0.993 | locus YDR335W, strain msn5, hits give low values 0.987 | locus YDR388W, hits give low values 1 | locus YDR392W, strain spt3, hits give low values 0.963 | locus YDR502C, strain sam2, hits give low values 1.01 | locus YEL003W, strain gim4, hits give low values 0.995 | locus YEL037C, strain rad23, hits give low values 0.982 | locus YEL061C, strain CIN8 (second series), hits give low values 0.989 | locus YEL061C, strain CIN8, hits give low values 1 | locus YER015W, strain faa2, hits give low values 0.984 | locus YER016W, strain bim1, hits give low values 0.991 | locus YER110C, hits give low values 1.01 | locus YER111C, strain swi4, hits give low values 1 | locus YER155C, strain BEM2 (second series), hits give low values 0.99 | locus YER155C, strain BEM2, hits give low values 0.998 | locus YER167W, strain BCK2, hits give low values 1.02 | locus YFR010W, strain ubp6, hits give low values 0.996 | locus YGL078C, strain dbp3, hits give low values 1 | locus YGL086W, strain mad1, hits give low values 1.01 | locus YGL167C, strain pmr1, hits give low values 0.992 | locus YGL173C, strain kem1, hits give low values 0.999 | locus YGL227W, strain vid30, hits give low values 1 | locus YGL240W, strain doc1, hits give low values 1 | locus YGL248W, strain PDE1, hits give low values 1.02 | locus YGL253W, strain hxk2, hits give low values 0.992 | locus YGR078C, strain PAC10, hits give low values 1.02 | locus YGR135W, strain pre9, hits give low values 1.01 | locus YGR229C, strain SMI1, hits give low values 1.05 | locus YGR252W, strain gcn5, hits give low values 1.03 | locus YHR013C, strain ard1, hits give low values 0.979 | locus YHR027C, strain rpn1, hits give low values 1 | locus YHR030C, strain SLT2, hits give low values 1.01 and 0.977 | locus YHR079C, strain IRE1 (second series), hits give low values 0.995 | locus YHR079C, strain IRE1, hits give low values 0.976 | locus YHR094C, strain hxt1, hits give low values 1.02 | locus YHR129C, strain ARP1, hits give low values 1.01 | locus YHR142W, strain chs7, hits give low values 0.968 | locus YHR200W, strain rpn10, hits give low values 1.01 | locus YIL066C, strain RNR3, hits give low values 1.04 | locus YIL073C, strain SPO22, hits give low values 1.06 | locus YIL125W, strain kgd1, hits give low values 1.02 | locus YIR030C, strain dcg1, hits give low values 1.01 | locus YJL092W, strain hpr5, hits give low values 0.989 | locus YJL095W, strain BCK1 (second series), hits give low values 0.978 | locus YJL095W, strain BCK1, hits give low values 1.06 and 0.982 | locus YJL115W, strain asf1, hits give low values 0.991 | locus YJL129C, strain trk1, hits give low values 1.01 | locus YJL134W, strain LCB3, hits give low values 1.01 | locus YJL154C, strain vps35, hits give low values 0.989 | locus YJL164C, strain tpk1, hits give low values 0.961 | locus YJL166W, strain qcr8, hits give low values 0.995 | locus YJL168C, strain set2, hits give low values 0.996 | locus YJL187C, strain SWE1 (second series), hits give low values 1.03 | locus YJL187C, strain SWE1, hits give low values 0.99 | locus YJR043C, strain POL32, hits give low values 1.02
